These results are taken from PubChem BioAssay.

Calls of active or inactive are those of the source. The rule behind the calls is not given here.

The target of the assay is Pantothenate synthetase (Mycobacterium tuberculosis (strain ATCC 25618 / H37Rv)) (UniProt P9WIL5). The assay can be described thus: Recombinant Mtb pantothenate synthetase (PanC) inhibitors, coupled enzyme, confirmatory (AID 375).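 Note: 0% = full reaction with vehicle and 100% = no enzyme background.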 The following applies: coupled enzyme assay; at 10 µM, active compounds read high.
Chain of Pantothenate synthetase (Mycobacterium tuberculosis (strain ATCC 25618 / H37Rv)) (P9WIL5 whole entry, looked up): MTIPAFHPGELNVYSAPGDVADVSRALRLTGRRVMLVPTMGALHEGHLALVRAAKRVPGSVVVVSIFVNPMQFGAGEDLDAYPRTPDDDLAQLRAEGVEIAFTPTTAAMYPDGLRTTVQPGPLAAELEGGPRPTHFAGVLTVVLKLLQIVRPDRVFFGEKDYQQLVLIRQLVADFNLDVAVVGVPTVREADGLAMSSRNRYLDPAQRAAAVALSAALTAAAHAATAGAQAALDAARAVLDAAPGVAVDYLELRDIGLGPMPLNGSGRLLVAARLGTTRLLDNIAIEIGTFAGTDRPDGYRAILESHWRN
A word on the inhibition: it is how much of the control response was suppressed. Turning to `CCCCn1c(SCC(=O)Nc2cc(C)on2)nnc1-c1cccnc1`, the inhibition was 0% (inactive).

Consider `CCOc1ccc(NC(=O)CN2CCN(CC(=O)c3ccc(OCC)cc3)CC2)cc1`, for which the inhibition is 4% (inactive).

Take `CCC(=O)/C=C1\Sc2ccc(OC)cc2N1CCO`: the inhibition is 3% (inactive).

As for `CN(c1cccc(NC(=O)COc2ccccc2)c1)S(C)(=O)=O`, the inhibition was 6% (inactive).

As for `CCOC(=O)C1CCN(c2c(N(C)Cc3ccco3)c(=O)c2=O)CC1`, the inhibition was 0% (inactive).

As for `CN(C)c1nc(OCCOC(=O)Nc2ccc(Cl)cc2Cl)nc(N(C)C)n1`, the inhibition is 0% (inactive).

For the compound `CCSC1=C(C#N)C(c2cccc(OC)c2)CC(=O)N1` (centres undefined), the inhibition was 6% (inactive).

Consider `O=C(NCc1cccs1)C1CC(=O)N(C2CCCC2)C1` (centres undefined), for which the inhibition was 2% (inactive).

`O=C(Nc1cccnc1N1CCOCC1)c1ccco1`: the inhibition is 10% (inactive).

For `Cc1ccc(C)c(/C(O)=C2\C(=O)C(=O)N(CCCN3CCOCC3)C2c2cccnc2)c1` (centres undefined), the inhibition is 2% (inactive).

As to `CCN(c1ccccc1)S(=O)(=O)c1ccc(F)cc1C`, the inhibition is 1% (inactive).

As for `O=C1N(c2ccccc2)C2CS(=O)(=O)CC2N1c1ccc(Br)cc1` (centres undefined), the inhibition is 0% (inactive).

Consider `CC(=O)/C(C[N+]1(C)CCCCC1)=N\O`, for which the inhibition was 3% (inactive).

`Cc1c(C)n(C(=O)CN2CCN(c3ccccn3)CC2)c2ccccc12`: the inhibition was 0% (inactive).

On to `COc1ccccc1N1CCN(S(=O)(=O)CC23CCC(CC2=O)C3(C)C)CC1` (centres undefined), for which the inhibition was 1% (inactive).

Take `CC(C)(C)C(=O)NC1CCN(C(=O)N2CCCC2)CC1`: the inhibition was 6% (inactive).

Regarding `O=C(O)c1ccccc1S(=O)(=O)NCC(O)COc1ccc(Br)cc1` (centres undefined), the inhibition is 2% (inactive).

Regarding `COC(=O)CCN1CCC(C(N)=O)CC1`, the inhibition is 1% (inactive).

On to `CC(=O)OCC1OC(c2ccccc2)C(OC(C)=O)C(OC(C)=O)C1OC(C)=O` (centres undefined), for which the inhibition was 0% (inactive).

On to `CCOC(=O)c1ccc(-n2c(=O)[nH]c3ccccc3c2=O)cc1`, for which the inhibition is 2% (inactive).

In the case of `O=C(c1cc2nc(-c3ccco3)cc(C(F)(F)F)n2n1)N1CCN(c2ccccn2)CC1`, the inhibition is 6% (inactive).

`CC1(C)CC(=O)C(C=NCC2CCNCC2)=C(O)C1`: the inhibition is 2% (inactive).

In the case of `CN(C)S(=O)(=O)n1cnc(-c2ccccc2)c1-c1ccccc1`, the inhibition is 4% (inactive).

As for `COC(=O)c1cccc(NC(=O)CSc2nnc(COc3ccc(C#N)cc3)n2-c2ccccc2)c1`, the inhibition is 2% (inactive).
